# Data published in ChEMBL document CHEMBL2218924, “A broad activity screen in support of a chemogenomic map for kinase signalling research and drug discovery” (Biochem J, 2013).
# Legend:
# [1] = biological target: T1, Serine/threonine-protein kinase TBK1 (Homo sapiens) (UniProt Q9UHD2); details: at 10 µM
# T1 sequence (whole entry): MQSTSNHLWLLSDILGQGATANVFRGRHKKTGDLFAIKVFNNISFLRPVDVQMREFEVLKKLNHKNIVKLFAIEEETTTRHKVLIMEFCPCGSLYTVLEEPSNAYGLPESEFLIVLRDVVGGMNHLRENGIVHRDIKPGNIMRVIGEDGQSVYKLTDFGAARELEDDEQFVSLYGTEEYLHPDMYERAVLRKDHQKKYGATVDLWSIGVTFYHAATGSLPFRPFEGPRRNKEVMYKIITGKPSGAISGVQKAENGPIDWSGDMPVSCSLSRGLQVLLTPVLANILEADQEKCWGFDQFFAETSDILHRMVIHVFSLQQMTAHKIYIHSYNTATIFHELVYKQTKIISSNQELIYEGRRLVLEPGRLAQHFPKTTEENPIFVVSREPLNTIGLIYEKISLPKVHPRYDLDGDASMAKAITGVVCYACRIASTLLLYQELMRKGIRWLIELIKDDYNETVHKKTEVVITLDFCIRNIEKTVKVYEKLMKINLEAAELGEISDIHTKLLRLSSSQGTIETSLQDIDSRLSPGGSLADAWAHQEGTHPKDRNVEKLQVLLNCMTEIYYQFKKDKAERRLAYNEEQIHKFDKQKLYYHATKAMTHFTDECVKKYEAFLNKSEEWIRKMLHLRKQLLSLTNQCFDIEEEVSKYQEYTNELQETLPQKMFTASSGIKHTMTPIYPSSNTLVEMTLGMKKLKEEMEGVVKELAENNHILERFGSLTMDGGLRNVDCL
# [2] = biological target: T2, TGF-beta receptor type-1 (Homo sapiens) (UniProt P36897); details: at 1 µM
# T2 sequence (whole entry): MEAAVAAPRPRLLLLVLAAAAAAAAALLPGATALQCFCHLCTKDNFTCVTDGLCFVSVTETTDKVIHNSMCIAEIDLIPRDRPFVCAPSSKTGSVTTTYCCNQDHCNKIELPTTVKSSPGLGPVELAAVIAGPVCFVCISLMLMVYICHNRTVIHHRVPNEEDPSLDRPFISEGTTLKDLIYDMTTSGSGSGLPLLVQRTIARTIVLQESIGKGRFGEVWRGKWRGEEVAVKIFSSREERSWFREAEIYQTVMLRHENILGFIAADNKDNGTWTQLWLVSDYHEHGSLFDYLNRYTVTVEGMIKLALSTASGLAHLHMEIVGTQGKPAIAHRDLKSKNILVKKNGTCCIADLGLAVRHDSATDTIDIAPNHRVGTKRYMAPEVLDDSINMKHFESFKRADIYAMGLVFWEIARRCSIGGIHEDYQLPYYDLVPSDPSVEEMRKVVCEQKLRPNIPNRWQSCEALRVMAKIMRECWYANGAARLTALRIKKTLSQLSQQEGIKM
# [3] = biological target: T2, TGF-beta receptor type-1 (Homo sapiens); details: at 10 µM
# [4] = biological target: Insulin-like growth factor 1 receptor (Homo sapiens) (UniProt P08069); details: at 1 µM
# Chain of Insulin-like growth factor 1 receptor (Homo sapiens) (P08069 31-736 limits assumed): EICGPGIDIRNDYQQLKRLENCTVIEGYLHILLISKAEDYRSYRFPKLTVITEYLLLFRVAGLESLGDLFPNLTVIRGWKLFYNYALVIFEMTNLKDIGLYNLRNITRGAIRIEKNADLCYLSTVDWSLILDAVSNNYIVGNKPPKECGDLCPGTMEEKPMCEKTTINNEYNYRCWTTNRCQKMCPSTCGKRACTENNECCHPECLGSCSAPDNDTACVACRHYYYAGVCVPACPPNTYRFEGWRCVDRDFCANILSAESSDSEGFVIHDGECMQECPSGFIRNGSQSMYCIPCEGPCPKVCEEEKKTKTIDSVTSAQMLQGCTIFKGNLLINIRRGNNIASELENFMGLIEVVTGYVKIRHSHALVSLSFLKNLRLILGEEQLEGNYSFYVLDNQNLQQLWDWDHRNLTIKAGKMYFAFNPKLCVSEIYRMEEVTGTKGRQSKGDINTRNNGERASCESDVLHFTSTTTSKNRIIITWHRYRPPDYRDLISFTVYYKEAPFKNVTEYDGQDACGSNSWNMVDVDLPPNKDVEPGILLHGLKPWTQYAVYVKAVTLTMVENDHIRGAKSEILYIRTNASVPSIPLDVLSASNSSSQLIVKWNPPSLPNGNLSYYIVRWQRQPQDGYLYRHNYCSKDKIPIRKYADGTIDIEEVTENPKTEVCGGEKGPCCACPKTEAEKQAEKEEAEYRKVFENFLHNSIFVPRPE
# Chain of Insulin-like growth factor 1 receptor (Homo sapiens) (P08069 741-1367 limits assumed): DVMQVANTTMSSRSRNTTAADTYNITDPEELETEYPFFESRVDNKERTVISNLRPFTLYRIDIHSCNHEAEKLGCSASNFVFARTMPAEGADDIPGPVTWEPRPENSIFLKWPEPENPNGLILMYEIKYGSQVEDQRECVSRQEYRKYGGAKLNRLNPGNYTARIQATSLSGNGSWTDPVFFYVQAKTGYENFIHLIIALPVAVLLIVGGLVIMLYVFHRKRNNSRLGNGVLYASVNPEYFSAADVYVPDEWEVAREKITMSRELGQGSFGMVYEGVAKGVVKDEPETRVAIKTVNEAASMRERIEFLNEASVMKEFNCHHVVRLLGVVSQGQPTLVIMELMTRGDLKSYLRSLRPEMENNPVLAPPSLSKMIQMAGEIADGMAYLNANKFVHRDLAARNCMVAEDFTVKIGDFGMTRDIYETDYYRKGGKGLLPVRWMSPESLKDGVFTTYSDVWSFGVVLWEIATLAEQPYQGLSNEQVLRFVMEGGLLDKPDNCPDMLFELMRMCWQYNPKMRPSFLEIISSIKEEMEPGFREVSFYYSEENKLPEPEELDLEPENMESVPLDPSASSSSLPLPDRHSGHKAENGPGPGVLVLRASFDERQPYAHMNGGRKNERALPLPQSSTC
# [5] = biological target: Insulin-like growth factor 1 receptor (Homo sapiens) (UniProt P08069); details: at 10 µM
# [6] = biological target: T3, Inhibitor of nuclear factor kappa-B kinase subunit alpha (Homo sapiens) (UniProt O15111); details: at 1 µM
# T3 sequence (whole entry): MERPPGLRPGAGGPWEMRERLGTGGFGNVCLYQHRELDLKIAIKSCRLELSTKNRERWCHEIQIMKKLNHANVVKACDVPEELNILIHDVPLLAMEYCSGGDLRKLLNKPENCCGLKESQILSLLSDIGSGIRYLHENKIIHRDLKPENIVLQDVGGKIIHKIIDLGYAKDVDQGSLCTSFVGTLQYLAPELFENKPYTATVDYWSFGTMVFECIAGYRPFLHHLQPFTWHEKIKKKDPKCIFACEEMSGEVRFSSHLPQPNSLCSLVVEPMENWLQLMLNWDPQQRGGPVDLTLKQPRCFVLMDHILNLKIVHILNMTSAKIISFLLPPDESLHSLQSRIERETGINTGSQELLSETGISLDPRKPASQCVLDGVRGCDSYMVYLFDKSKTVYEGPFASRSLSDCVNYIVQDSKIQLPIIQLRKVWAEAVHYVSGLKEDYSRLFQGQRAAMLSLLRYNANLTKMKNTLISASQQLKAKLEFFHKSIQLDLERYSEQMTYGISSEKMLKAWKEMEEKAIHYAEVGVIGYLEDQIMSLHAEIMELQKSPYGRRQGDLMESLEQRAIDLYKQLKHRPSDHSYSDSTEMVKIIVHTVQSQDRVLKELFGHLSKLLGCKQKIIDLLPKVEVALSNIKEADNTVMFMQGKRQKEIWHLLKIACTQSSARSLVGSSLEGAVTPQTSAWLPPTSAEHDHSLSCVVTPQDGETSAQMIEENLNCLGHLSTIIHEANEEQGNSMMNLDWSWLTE
# [7] = biological target: T3, Inhibitor of nuclear factor kappa-B kinase subunit alpha (Homo sapiens); details: at 10 µM
# [8] = biological target: T4, Inhibitor of nuclear factor kappa-B kinase subunit beta (Homo sapiens) (UniProt O14920); details: at 1 µM
# T4 sequence (whole entry): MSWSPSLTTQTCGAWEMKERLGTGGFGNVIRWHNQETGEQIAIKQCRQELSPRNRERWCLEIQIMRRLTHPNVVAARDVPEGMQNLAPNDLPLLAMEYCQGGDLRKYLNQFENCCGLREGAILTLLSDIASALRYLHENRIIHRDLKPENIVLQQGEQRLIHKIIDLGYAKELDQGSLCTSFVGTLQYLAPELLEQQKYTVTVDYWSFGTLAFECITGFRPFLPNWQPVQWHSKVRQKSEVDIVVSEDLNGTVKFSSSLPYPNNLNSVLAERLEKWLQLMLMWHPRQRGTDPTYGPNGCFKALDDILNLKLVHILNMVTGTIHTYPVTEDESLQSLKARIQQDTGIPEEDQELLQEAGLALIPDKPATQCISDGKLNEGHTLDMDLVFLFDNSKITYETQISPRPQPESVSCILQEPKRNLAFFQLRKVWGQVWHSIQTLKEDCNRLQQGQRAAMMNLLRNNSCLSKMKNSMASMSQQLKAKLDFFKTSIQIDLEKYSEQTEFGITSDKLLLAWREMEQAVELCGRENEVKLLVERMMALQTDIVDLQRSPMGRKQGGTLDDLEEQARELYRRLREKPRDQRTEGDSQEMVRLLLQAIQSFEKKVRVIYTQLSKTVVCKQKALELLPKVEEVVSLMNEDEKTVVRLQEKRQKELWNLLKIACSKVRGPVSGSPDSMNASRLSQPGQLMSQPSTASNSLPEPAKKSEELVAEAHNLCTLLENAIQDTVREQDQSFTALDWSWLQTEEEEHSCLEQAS
# [9] = biological target: T4, Inhibitor of nuclear factor kappa-B kinase subunit beta (Homo sapiens); details: at 10 µM
# [10] = biological target: Insulin receptor (Homo sapiens) (UniProt P06213); details: at 1 µM
# Chain of Insulin receptor (Homo sapiens) (P06213 28-758 limits assumed): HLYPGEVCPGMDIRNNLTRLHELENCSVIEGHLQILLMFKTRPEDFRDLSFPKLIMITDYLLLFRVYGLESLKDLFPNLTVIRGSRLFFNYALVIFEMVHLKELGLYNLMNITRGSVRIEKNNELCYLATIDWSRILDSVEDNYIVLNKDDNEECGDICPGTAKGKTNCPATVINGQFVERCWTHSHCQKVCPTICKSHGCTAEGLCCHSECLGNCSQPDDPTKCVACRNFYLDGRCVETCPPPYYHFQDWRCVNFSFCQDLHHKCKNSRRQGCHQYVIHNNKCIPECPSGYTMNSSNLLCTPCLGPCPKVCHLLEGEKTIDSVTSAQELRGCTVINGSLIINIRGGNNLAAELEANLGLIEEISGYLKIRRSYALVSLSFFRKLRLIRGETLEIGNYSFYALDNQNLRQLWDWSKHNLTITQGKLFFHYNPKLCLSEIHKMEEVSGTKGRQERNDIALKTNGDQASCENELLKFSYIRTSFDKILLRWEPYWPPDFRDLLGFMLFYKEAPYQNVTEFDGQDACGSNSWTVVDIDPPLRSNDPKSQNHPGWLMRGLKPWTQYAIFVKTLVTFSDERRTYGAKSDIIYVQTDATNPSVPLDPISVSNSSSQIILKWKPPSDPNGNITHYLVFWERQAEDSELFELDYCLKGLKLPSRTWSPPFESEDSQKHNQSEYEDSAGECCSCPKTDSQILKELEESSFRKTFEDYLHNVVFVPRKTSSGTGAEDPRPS
# Chain of Insulin receptor (Homo sapiens) (P06213 763-1382 limits assumed): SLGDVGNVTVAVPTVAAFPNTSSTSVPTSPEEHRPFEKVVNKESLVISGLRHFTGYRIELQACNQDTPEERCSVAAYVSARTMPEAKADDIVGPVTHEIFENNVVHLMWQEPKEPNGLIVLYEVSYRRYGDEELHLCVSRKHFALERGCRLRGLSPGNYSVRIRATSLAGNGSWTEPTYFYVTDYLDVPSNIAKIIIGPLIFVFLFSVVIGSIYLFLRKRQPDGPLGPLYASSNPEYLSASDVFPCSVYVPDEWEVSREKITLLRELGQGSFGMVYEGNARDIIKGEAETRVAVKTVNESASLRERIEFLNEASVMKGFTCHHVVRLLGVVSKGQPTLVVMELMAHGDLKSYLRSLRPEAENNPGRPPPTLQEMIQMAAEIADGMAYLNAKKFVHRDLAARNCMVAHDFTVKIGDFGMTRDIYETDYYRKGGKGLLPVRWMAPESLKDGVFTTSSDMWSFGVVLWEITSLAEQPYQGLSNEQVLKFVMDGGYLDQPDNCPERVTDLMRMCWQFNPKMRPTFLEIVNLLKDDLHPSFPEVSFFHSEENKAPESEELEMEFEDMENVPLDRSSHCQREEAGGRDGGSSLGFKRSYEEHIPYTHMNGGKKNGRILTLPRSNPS
# [11] = biological target: Insulin receptor (Homo sapiens) (UniProt P06213); details: at 10 µM
# [12] = biological target: Insulin receptor (Homo sapiens) (UniProt P06213); details: at 1 µM; remark: listed apart in the source
# [13] = biological target: Insulin receptor (Homo sapiens) (UniProt P06213); details: at 10 µM; remark: listed apart in the source
# [14] = biological target: Interleukin-1 receptor-associated kinase 1 (Homo sapiens) (UniProt P51617); details: at 1 µM
# Chain of Interleukin-1 receptor-associated kinase 1 (Homo sapiens) (P51617 whole entry, looked up): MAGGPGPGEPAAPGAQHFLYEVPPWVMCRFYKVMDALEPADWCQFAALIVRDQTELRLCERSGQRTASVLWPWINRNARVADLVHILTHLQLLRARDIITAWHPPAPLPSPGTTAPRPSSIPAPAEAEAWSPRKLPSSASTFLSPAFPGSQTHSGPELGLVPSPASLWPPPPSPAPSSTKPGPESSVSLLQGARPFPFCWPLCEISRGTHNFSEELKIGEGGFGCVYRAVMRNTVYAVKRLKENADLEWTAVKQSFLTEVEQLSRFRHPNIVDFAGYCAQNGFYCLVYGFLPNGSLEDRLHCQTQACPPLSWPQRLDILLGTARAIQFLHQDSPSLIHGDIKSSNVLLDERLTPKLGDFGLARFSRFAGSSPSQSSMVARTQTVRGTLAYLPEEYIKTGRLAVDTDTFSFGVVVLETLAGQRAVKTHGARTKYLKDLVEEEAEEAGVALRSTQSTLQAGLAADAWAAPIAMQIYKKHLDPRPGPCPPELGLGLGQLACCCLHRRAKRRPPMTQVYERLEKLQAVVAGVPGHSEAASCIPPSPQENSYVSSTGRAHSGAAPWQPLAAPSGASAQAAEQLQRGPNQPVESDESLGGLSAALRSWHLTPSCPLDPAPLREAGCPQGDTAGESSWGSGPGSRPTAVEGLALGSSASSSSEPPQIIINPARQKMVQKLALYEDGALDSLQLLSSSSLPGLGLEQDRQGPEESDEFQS
# [15] = biological target: Interleukin-1 receptor-associated kinase 1 (Homo sapiens) (UniProt P51617); details: at 10 µM
# [16] = biological target: T5, Interleukin-1 receptor-associated kinase 4 (Homo sapiens) (UniProt Q9NWZ3); details: at 1 µM
# T5 sequence (whole entry): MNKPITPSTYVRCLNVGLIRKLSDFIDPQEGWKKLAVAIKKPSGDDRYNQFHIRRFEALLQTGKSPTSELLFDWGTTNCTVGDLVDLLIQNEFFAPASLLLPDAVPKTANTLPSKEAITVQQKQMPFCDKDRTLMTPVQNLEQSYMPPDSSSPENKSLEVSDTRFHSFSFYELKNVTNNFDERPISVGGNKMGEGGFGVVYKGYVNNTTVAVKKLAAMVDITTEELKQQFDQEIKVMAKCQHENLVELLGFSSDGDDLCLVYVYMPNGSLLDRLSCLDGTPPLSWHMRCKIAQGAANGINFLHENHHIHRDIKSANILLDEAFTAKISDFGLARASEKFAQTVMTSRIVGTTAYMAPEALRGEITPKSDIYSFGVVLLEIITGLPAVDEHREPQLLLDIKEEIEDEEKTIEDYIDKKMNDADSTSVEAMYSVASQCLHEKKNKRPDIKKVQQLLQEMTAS
# [17] = biological target: T5, Interleukin-1 receptor-associated kinase 4 (Homo sapiens); details: at 10 µM
# [18] = biological target: Insulin receptor-related protein (Homo sapiens) (UniProt P14616); details: at 1 µM
# Chain of Insulin receptor-related protein (Homo sapiens) (P14616 27-742 limits assumed): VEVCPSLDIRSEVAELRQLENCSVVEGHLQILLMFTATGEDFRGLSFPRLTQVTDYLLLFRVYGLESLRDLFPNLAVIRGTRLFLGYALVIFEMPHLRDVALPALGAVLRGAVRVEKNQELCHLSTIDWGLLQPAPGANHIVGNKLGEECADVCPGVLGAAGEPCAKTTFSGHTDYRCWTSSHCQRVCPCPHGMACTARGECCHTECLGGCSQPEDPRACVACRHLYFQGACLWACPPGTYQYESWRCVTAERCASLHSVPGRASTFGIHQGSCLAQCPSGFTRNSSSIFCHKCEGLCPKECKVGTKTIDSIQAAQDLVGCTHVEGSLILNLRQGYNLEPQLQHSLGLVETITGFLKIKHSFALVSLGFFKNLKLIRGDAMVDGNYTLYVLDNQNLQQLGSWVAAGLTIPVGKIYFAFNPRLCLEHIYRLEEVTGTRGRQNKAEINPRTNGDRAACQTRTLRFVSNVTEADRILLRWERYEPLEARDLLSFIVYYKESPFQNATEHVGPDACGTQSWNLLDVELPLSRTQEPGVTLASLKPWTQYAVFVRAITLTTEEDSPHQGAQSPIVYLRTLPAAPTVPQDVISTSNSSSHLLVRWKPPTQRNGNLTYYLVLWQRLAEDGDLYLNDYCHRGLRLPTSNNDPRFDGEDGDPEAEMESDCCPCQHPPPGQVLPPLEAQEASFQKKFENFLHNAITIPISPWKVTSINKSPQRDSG
# Chain of Insulin receptor-related protein (Homo sapiens) (P14616 747-1297 limits assumed): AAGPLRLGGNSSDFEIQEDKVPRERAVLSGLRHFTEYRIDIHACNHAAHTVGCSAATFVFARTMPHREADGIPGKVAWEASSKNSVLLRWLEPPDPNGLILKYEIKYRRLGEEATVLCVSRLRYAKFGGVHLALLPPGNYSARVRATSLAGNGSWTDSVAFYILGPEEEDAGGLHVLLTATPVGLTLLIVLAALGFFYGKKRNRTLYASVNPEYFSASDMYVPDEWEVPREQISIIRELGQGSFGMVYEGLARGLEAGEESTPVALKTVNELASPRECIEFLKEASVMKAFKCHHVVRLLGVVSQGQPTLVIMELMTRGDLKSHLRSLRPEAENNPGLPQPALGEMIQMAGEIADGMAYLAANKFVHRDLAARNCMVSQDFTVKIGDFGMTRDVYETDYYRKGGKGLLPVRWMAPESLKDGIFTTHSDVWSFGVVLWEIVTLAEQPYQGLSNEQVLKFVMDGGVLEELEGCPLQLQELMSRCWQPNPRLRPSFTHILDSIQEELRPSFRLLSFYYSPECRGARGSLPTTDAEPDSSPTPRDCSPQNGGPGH
# [19] = biological target: Insulin receptor-related protein (Homo sapiens) (UniProt P14616); details: at 10 µM
# [20] = biological target: T6, Tyrosine-protein kinase ITK/TSK (Homo sapiens) (UniProt Q08881); details: at 1 µM
# T6 sequence (whole entry): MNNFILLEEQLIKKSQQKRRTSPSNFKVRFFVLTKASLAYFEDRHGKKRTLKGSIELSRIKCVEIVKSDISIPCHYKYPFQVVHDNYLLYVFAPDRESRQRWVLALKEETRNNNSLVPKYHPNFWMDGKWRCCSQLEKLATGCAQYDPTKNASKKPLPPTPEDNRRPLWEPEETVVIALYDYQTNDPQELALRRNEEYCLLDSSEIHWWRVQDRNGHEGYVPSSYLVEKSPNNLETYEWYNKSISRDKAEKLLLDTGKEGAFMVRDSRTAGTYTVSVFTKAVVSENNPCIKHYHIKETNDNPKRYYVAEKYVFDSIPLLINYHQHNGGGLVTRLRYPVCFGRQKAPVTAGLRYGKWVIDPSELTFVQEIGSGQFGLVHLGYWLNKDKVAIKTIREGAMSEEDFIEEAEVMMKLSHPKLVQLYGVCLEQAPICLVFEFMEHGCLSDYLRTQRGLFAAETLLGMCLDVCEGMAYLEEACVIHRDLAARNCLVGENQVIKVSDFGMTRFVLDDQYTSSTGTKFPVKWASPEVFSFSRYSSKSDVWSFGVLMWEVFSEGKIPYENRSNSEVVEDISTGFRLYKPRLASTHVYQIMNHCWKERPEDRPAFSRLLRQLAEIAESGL
Structure (SMILES),residual activity [1],residual activity [2],residual activity [3],residual activity [4],residual activity [5],residual activity [6],residual activity [7],residual activity [8],residual activity [9],residual activity [10],residual activity [11],residual activity [12],residual activity [13],residual activity [14],residual activity [15],residual activity [16],residual activity [17],residual activity [18],residual activity [19],residual activity [20]
Cc1cc(Nc2nc(-c3ccccc3)nc3ccccc23)n[nH]1,0%,96%,78%,20%,1%,102%,72%,78%,51%,16%,5%,36%,7%,69%,23%,45%,12%,8%,1%,5%
Oc1n[nH]c2nnc(-c3c(-c4ccccc4)nn4ccccc34)cc12,60%,84%,74%,84%,91%,102%,92%,97%,93%,47%,12%,89%,75%,99%,103%,75%,89%,25%,2%,99%
Cc1nc(-c2ccccc2)c(-c2ccncc2)o1,88%,116%,100%,107%,116%,109%,101%,109%,82%,117%,106%,109%,93%,110%,107%,104%,88%,118%,123%,113%
CN(C)CCCn1cc(C2=C(c3c[nH]c4ccccc34)C(=O)NC2=O)c2ccccc21,22%,91%,71%,110%,,101%,58%,104%,82%,,100%,100%,72%,111%,89%,121%,53%,137%,75%,
COc1cc2ncnc(Nc3ccc(NC(=O)c4ccccc4)cc3)c2cc1OC,75%,98%,,,103%,102%,96%,109%,106%,,92%,105%,,100%,99%,,97%,,79%,
c1ccc2c(-c3ccncc3)c[nH]c2c1,51%,87%,88%,88%,79%,97%,69%,105%,73%,110%,70%,97%,87%,76%,57%,94%,99%,,83%,101%
CCN(CC)C(=O)c1ccc(Nc2nc(OCC3CCCCC3)c3nc[nH]c3n2)cc1,2%,82%,50%,70%,16%,,,94%,69%,95%,143%,47%,7%,,35%,57%,15%,69%,1%,32%
